Screening data as filed in PubChem.
DUSP3 inh – inhibitors of human VHR1 phosphatase (DUSP3). recombinant VHR phosphatase, colorimetric substrate read-out. inhibition, % at 20 µM. 50,000 compounds, 0.7% hits; in the data active = inhibition above about 60%
Target sequence (P51452 whole entry, looked up): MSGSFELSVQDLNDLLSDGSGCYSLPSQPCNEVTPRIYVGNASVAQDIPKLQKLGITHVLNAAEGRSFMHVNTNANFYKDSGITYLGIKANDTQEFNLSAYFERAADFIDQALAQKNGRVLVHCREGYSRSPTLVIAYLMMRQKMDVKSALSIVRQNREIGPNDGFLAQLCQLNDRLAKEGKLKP
* hit, by the source's call. The sample as a whole holds a higher share of hits than the screen did.

SMILES | DUSP3 inh
CC(=O)c1cccc(NC(=O)CC2S\C(=N/N=C/C=C/c3ccccc3)NC2=O)c1 (centres undefined) | 13
COc1ccc(-c2nnc(Sc3nc4ccc([N+](=O)[O-])cc4s3)n2-c2ccccc2)cc1 | -11
O=C(Nc1ccccc1)C1C2C3CCC(C3)C12 (centres undefined) | -5
Cc1ccc(CC2S/C(=N\N=C\c3ccc(O)cc3)NC2=O)cc1 (centres undefined) | -30
CCCCNC(=O)c1c(O)c2ccccc2n(C)c1=O | -25
COc1ccccc1CN1CCN(Cc2ccccn2)CC1 | 20
O=C(COc1ccc2ccccc2c1)N1CCN(Cc2cccc(Cl)c2)CC1 | -8
COCCN1C(=O)C(=O)/C(=C(/O)c2ccccc2)C1c1ccc(Br)cc1 (centres undefined) | -2
c1ccc(NC2=Nc3cccc4cccc2c34)cc1 | -9
O=C(Nc1ccc(Oc2ccccc2)cc1)c1cc(S(=O)(=O)N2CCOCC2)ccc1Cl | 4
CCOC(=O)c1[nH]nc2c1C(=O)N(c1ccc(Br)cc1)C2=O | 98*
O=C1NC(=S)N(c2ccc(F)cc2)C(=O)/C1=C/c1ccc(Br)o1 | 94*
O=C(O)c1cccc(NC(=O)c2ccc3ccccc3n2)c1 | -2
CCN1C(=O)/C(=C/c2cc([N+](=O)[O-])ccc2OC)SC1=S | -15
CCC1=NN2C(=N)/C(=C/c3ccc(-c4cccc([N+](=O)[O-])c4)o3)C(=O)N=C2S1 | 0
CC(C)(C)c1ccc(Cn2c(-c3nonc3N)nc3ccccc32)cc1 | 60*
Cc1ccc2c(c1)NC(c1ccc3c(c1)OCO3)C1=C(CC(c3ccccc3)CC1=O)N2 (centres undefined) | 118*
CCOc1ccc(-c2cc(C)n3nc(C(=O)Nc4ccc(C(C)=O)cc4)cc3n2)cc1 | -1
O=C1c2cccc3c4ccccc4n(c23)C(=O)C1(O)O | 90*
COc1ccccc1N=C(NOC(C)=O)c1nonc1N | 12
COC(=O)c1ccc(COc2cc3oc(=O)cc(-c4ccccc4)c3cc2Cl)cc1 | 98*
COc1ccc2c(c1)N(C(=O)CN1C(=O)c3ccccc3C1=O)C(C)(C)c1ssc(=S)c1-2 | -14
CC1(C)CC(=O)C2=C(C1)Nc1ccccc1NC2c1coc2ccccc2c1=O (centres undefined) | 3
COc1ccc(CNC(=O)CN(c2ccc(Br)cc2)S(=O)(=O)c2ccccc2)cc1 | 6
Cc1ccc(C(=O)NCC(=O)c2ccc(-c3ccccc3)cc2)cc1 | -43
SMILES | DUSP3 inh
O=C1OC(c2ccccc2Cl)=N/C1=C\c1ccccc1C(F)(F)F | -14
Cc1cccc(N2C(=O)NC(=O)/C(=C/c3ccc(Br)o3)C2=O)c1 | 30
C(=N\n1cnnc1)/c1ccc(OCCOc2ccc(C3CCCCC3)cc2)cc1 | 106*
COc1cc(/C=C2\SC(=S)N(c3cccc(C(F)(F)F)c3)C2=O)cc(OC)c1OC | -17
CCOC(=O)C(C(=O)OCC)C(C)C#CCN(CC)CC (centres undefined) | 2
CCOC(=O)c1ccccc1NC(=O)c1ccncc1 | 1
CC1=C(C(=O)OCc2ccccc2)C(c2ccc([N+](=O)[O-])cc2)CC(=O)N1 (centres undefined) | -9
O=C(O)CN1C(=O)/C(=C/c2c(Cl)cccc2Cl)SC1=S | -20
O=C1NC(=O)N(c2ccc(Cl)cc2)C(=O)/C1=C\c1ccc(-c2ccc([N+](=O)[O-])cc2)o1 | -16
CCc1nnc(NC(=O)c2ccc3c(c2)OCCO3)s1 | -5
CCOc1cc(/C=C2/C(=N)N3N=C(CC)SC3=NC2=O)ccc1OCc1ccc(F)cc1 | 5
Cc1cc(=O)oc2cc(OCC(=O)c3ccc(Cl)cc3)c(Cl)cc12 | 5
Cc1nc(N(CCC#N)CCC#N)sc1C(C)(C)C | 16
C/C(=N\NC(=O)c1cc(C2CC2)[nH]n1)c1ccc([N+](=O)[O-])cc1 | -8
CC(=O)NC1=NC(=O)/C(=C\c2ccc(Br)o2)S1 | 81*
COc1ccc(C2CC(=O)Nc3c2cc(Br)c2ccccc32)cc1OC (centres undefined) | 67*
O=C(O)c1cccc2c1NC(c1ccc([N+](=O)[O-])cc1)C1CC=CC21 (centres undefined) | 49
Cc1ccc(S(=O)(=O)Nc2ccc(NC(=O)c3sc4cc(C)ccc4c3Cl)cc2)cc1 | -21
O=C(O)CCC(=O)Nc1nc(-c2cccc3ccccc23)cs1 | -19
O=C1/C(=C/c2ccc(Br)cc2)SC(=S)N1Cc1ccco1 | -4
CC1(C)c2ssc(=S)c2-c2ccccc2N1C(=O)CN1CCCCC1 | 98*
O=C1NC(=S)N(c2ccc(Br)cc2)C(=O)/C1=C/c1ccc(-c2ccccc2C(=O)O)o1 | 18
Cc1c(Cl)cccc1N=C1NC(=O)/C(=C/c2ccc3c(c2)OCO3)S1 | 24
COc1cc(/C=C2\SC(=S)N(c3ccc([N+](=O)[O-])cc3)C2=O)ccc1OC(=O)c1cccc(C)c1 | 3
O=C(Nc1c(Cl)cccc1Cl)C1C2CC/C=C\CC/C=C/CCC21 (centres undefined) | 112*
SMILES | DUSP3 inh
COc1cc(C(=O)N2c3ccccc3-c3c(ssc3=S)C2(C)C)cc(OC)c1OC | 10
O=C(Nc1nccs1)c1cc(-c2ccc(Cl)s2)nc2ccccc12 | 24
O=C1CC(c2ccccc2)CC2=C1C(c1ccc(-c3ccccc3)cc1)Nc1ccccc1N2 (centres undefined) | 4
CC(C)(C)c1ccc(OCCOc2ccc(/C=N/n3cnnc3)cc2)cc1 | 3
O=C1CC(c2ccccc2)CC2=C1C(c1cccc(Cl)c1Cl)Nc1ccccc1N2 (centres undefined) | 2
O=C(Nc1cccc(Br)c1)C1C2CCC3C(CCC21)C3(Cl)Cl (centres undefined) | -2
CC(C)(C)C1(C)OC(O)(C(Cl)(Cl)Cl)CC1=O (centres undefined) | 8
O=C(Nc1cccc(Cl)c1)Nc1nc2ccc(Br)cc2s1 | -2
Cc1cccc(NC(=O)C2C(c3ccccc3)=C2c2ccccc2)c1C | -2
COc1ccc(N2C(=O)/C(=C/c3ccc(OCC(=O)O)c(OC)c3)C(=O)NC2=S)cc1 | 7
CC(=O)c1ccc(Oc2cc(-c3ccccc3)nc(C)n2)cc1 | -14
COc1ccc(OC)c(NC(=O)CN(c2cc(C)cc(C)c2)S(=O)(=O)c2ccccc2)c1 | 2
COc1cc(C2CC(=O)Nc3c2ccc2ccccc32)cc(OC)c1OC(C)=O (centres undefined) | 2
CC1=C(C(N)=O)C(c2ccc(C)cc2)N=C(SCc2ccc(F)cc2)N1 (centres undefined) | -11
CCOc1ccccc1C(=O)Nc1nc(-c2ccc(Cl)cc2)cs1 | -88
CCc1ccc(NC(=O)COc2cc(C)c(Cl)c(C)c2)cc1 | -5
CC1(C)c2ssc(=S)c2-c2ccccc2N1C(=O)CN1CCOCC1 | 97*
CC1=NN(c2cccc(F)c2)C(=O)/C1=C/c1cccs1 | -10
COc1ccc(N2C(=O)NC(=O)/C(=C/c3ccc(-c4ccc(C(=O)O)cc4)o3)C2=O)cc1 | 46
CCOc1cccc(/C=N/NC(=O)CSc2nc3ccccc3n2CC)c1O | 6
Brc1ccc(OCCOc2ccc(/C=N/n3cnnc3)cc2)cc1 | 114*
COc1ccc(N2C(=O)NC(=O)/C(=C/c3ccc(I)o3)C2=O)cc1 | 107*
O=C(Nc1ccccc1C(F)(F)F)c1ccc2ccccc2c1 | 16
Cc1[nH]n(-c2ccc([N+](=O)[O-])cc2)c(=O)c1C=NCc1ccc(Cl)cc1 | -7
O=C(/C=C/c1ccc(F)cc1)c1nc2ccccc2s1 | -34
COC(=O)c1ccc(/C=N/N=C2\C(=O)Nc3ccccc32)cc1 | -12
